# Test results: PubChem BioAssay (NCI)
# About 83,000 compounds went through this panel and 20% of them were active in at least one assay; those are over-represented in the sample as a whole.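 Treatment: one concentration, 48 hours, 96-well format. Scoring: percent growth, with anything below 10 considered active.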 Values without a mark were called inactive. The source made the active and inactive calls.
# Columns and labels:
# Assay in all cases: NCI-60 one-dose screen, 48 h (100 = growth as untreated, 0 = no growth, -100 = all killed)
# Settings in all cases: 10 µM unless noted
# DU-145 prostate = system: DU-145 prostate
# K-562 leukemia = system: K-562 leukemia
# MALME-3M melanoma = system: MALME-3M melanoma
# MDA-MB-231 breast = system: MDA-MB-231 breast
# RXF 393 renal = system: RXF 393 renal
# SF-268 CNS = system: SF-268 CNS
# SF-295 CNS = system: SF-295 CNS
# SF-539 CNS = system: SF-539 CNS
# UACC-257 melanoma = system: UACC-257 melanoma
# M14 melanoma = system: M14 melanoma
# HCT-15 colon = system: HCT-15 colon
# HT29 colon = system: HT29 colon
# SNB-75 CNS = system: SNB-75 CNS
# SNB-19 CNS = system: SNB-19 CNS
# U251 CNS = system: U251 CNS
# PC-3 prostate = system: PC-3 prostate
# SK-MEL-5 melanoma = system: SK-MEL-5 melanoma
# UACC-62 melanoma = system: UACC-62 melanoma
# LOX IMVI melanoma = system: LOX IMVI melanoma
# SK-MEL-28 melanoma = system: SK-MEL-28 melanoma
Compound,growth (DU-145 prostate),growth (K-562 leukemia),growth (MALME-3M melanoma),growth (MDA-MB-231 breast),growth (RXF 393 renal),growth (SF-268 CNS),growth (SF-295 CNS),growth (SF-539 CNS),growth (UACC-257 melanoma),growth (M14 melanoma),growth (HCT-15 colon),growth (HT29 colon),growth (SNB-75 CNS),growth (SNB-19 CNS) [%],growth (U251 CNS),growth (PC-3 prostate) [%],growth (SK-MEL-5 melanoma),growth (UACC-62 melanoma),growth (LOX IMVI melanoma),growth (SK-MEL-28 melanoma)
CCN(CC)S(=O)(=O)c1ccc(-c2nc(C(Cl)Cl)nc3cc(-c4ccc(F)cc4)nn23)cc1,16%,34.6%,57.6%,1.34% (active),-30.2% (active),48.5%,32.6%,18.4%,67.7%,47.1%,23.3%,4.77% (active),56.5%,40.2,17.7%,18.6,83.3%,54.2%,32%,27.9%
Cc1ccc(NC2=C(Cl)C(=O)c3nc(C)ccc3C2=O)c(C)c1,-1.93% (active),2.95% (active),13.9%,11.9%,31.1%,24.8%,-29.9% (active),-61.9% (active),-80.6% (active),-58.3% (active),-57.7% (active),80.5%,87.9%,30.5,22.6%,22.6,-50.2% (active),18.5%,-29.2% (active),30.9%
Brc1ccc(-c2cc(-c3ccc4c(c3)OCCO4)n[nH]2)s1,39.8%,12.4%,45.8%,41.9%,32%,62.4%,18.4%,23.5%,75.1%,21.3%,19.2%,11.1%,7.95% (active),42.6,27.8%,50,12.1%,49.5%,41.7%,57.8%
O=S1SC(c2ccccc2)=NN1c1cc(F)cc(F)c1 (stereo not given),57.2%,22.5%,75.5%,69.4%,52.2%,54.3%,52.1%,60.6%,69.3%,20.6%,28.7%,98.9%,74.9%,49.8,20.3%,13.3,50.4%,29.1%,38.1%,46.4%
CN1CCN(c2ccc(Nc3nc(NCCCNS(=O)(=O)c4cccc(F)c4)c4sccc4n3)cc2)CC1,43.4%,12.5%,-83.6% (active),36.1%,-71.4% (active),44.2%,6.24% (active),-80.4% (active),-64% (active),-62.2% (active),17.3%,-68.7% (active),82.1%,48.7,6.85% (active),63.1,-77.6% (active),0.267% (active),-58.1% (active),-77.4% (active)
Cn1cc(-c2nn3cc(-c4ccncc4)nc3s2)c2cc(Br)ccc21,75.1%,4.34% (active),56.8%,78.5%,65.4%,68.8%,38.5%,80.4%,98.3%,52%,18%,4.54% (active),45.9%,81.7,54.7%,30.2,57.9%,61.5%,52.5%,94.2%
CC1=C(C)C(=O)C(Nc2cccc(C(=O)OC(C)(C)C)c2)=C(Cl)C1=O,103%,21.6%,94.4%,48.9%,103%,92%,105%,96.6%,91.4%,83.3%,80.2%,98.2%,58.4%,91.5,88.5%,76.9,98.1%,93.4%,62.6%,104%
CS(=O)(=O)c1ccc(/C(=N/N=C(N)N)c2ccc(Cl)cc2)cc1,101%,40.7%,81.6%,96.1%,82.6%,80.7%,95.4%,91.8%,90.2%,72.8%,81.6%,92.9%,72.8%,90.3,92.8%,76.5,92.2%,80.8%,79.7%,95.1%
C#Cc1cc(C(=O)Nc2ccc(CNCCN3CCOCC3)c(C(F)(F)F)c2)ccc1C,97%,67.1%,92.1%,90.3%,74.7%,86.3%,99.6%,93.6%,98.6%,101%,88%,68.8%,76%,96.1,80.7%,89.3,94.2%,93.9%,1.04% (active),93.6%
CCc1cc2c(cc1Cl)nc1c(=O)[nH]c(=O)nc-1n2CCOCC(C)C,95%,42.1%,2.24% (active),55.8%,80.5%,80%,60%,79.3%,36.6%,49.4%,47.4%,24.3%,92.5%,85,73.9%,68.9,34.4%,72.1%,49.8%,87%
O=[N+]([O-])c1ccc(NC(=S)NNC(=S)Nc2ccc(Br)cc2)cc1,104%,49.1%,89.4%,91.6%,103%,101%,72.6%,95.2%,95.2%,87.9%,42.1%,95%,121%,98.6,88.4%,75.3,92.7%,48.5%,60.9%,102%
CCc1cccc2c3c(sc12)C(c1ccc(F)cc1)C(C#N)=C(/N=C/c1ccc(Cl)cc1)O3 (stereo not given),29%,10.5%,57.2%,30.3%,-7.19% (active),43.5%,6.46% (active),-6.53% (active),69.4%,9.94% (active),12.9%,-18.9% (active),34.8%,27.1,14.5%,21.7,32.4%,23.8%,30.3%,61.9%
CCCCOc1ccc(S(=O)(=O)N2CCN(c3nc(C)cc(N4CCOCC4)n3)CC2)cc1,16.6%,44.3%,107%,3.79% (active),85%,3.91% (active),-22.5% (active),75.9%,-47.2% (active),-15.9% (active),5.32% (active),-35.5% (active),2.51% (active),62.6,18.8%,36.4,84%,-23.6% (active),-71.5% (active),-2.33% (active)
Cn1ncc2ncc(-c3ccc4ncc(C#N)c(N5CCc6cc(F)c(Cl)cc65)c4c3)cc21,30%,39.7%,39.5%,26.7%,-17.4% (active),49.7%,22.9%,27.1%,54.9%,44.9%,23.2%,41.4%,-1.84% (active),51.6,48.6%,26,39.5%,20.8%,19.3%,48.4%
Cc1[nH]c(C(=O)Nc2ccc(C(=O)NCC3CCNCC3)cc2OC(C)C)c(Cl)c1Cl,80.2%,10.6%,80.1%,72.3%,71.3%,76.6%,73.5%,83.8%,101%,62.4%,93.7%,40.6%,44.8%,64.2,8.95% (active),61.6,95.9%,98.8%,9.32% (active),83.9%
